Source: PubChem BioAssay (Tox21)
Where “and” joins values, the source holds several entries; their conditions need not be identical. Equal values may be shown once. Inconclusive results are not listed. A call without a number means that no potency is given here. Calls of active or inactive are those of the source. Unless noted, the call rests on the fitted dose curve.

Legend:
[1] = qHTS assay to identify small molecule agonists of the vitamin D receptor (VDR) signaling pathway - cell viability counter screen (AID 743224; active means well fitted curve in the direction sought with a large enough effect in the repeat runs; an effect the other way counts as inactive or inconclusive; further: series mostly up to about 63 µM; nearly all actives have a fitted effect of over 50% in size)
In short: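 Plated VDR-bla cells (4 h, 37C) received compound, incubated 16 h, then LiveBLAzer substrate 2 h RT; CellTiter-Glo added afterwards, luminescence read at 30 min.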

[2] = qHTS assay to identify small molecule antagonists of the vitamin D receptor (VDR) signaling pathway - cell viability counter screen (AID 743225; active means well fitted curve in the direction sought with a large enough effect in the repeat runs; an effect the other way counts as inactive or inconclusive; further: nearly all actives have a fitted effect of over 50% in size)
In short: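 Same-well multiplex: following 16 h treatment of HEK 293T cells carrying a UAS-driven beta-lactamase reporter with compound and agonist (3 nM final), and a 2 h FRET substrate step, CellTiter-Glo was added and luminescence read after 30 min.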

[3] = qHTS assay to identify small molecule agonists of the NFkB signaling pathway (AID 1159509; active means well fitted curve in the direction sought with a large enough effect in the signal ratio in the repeat runs, not every such curve was filed as active; the % refers to the signal ratio; further: series mostly up to about 61 µM)
In short: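 NFkB-bla ME-180 cells with a beta-lactamase reporter under an NF-kB response element were plated overnight, treated with compounds in DMSO for 5 hr at 37 C, then loaded with FRET substrate for 1.5 hr at room temperature.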

[4] = qHTS assay to identify small molecule agonists of the NFkB signaling pathway - cell viability counter screen (AID 1159515); further: series mostly up to about 61 µM; nearly all actives have a fitted effect of over 55% in size
In short: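 Using the same wells as the NFkB reporter read, ME-180 NFkB-bla cells given compounds for 5 hr were assessed for viability via CellTiter-Glo, with luminescence taken after a 30 min room-temperature incubation.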

[5] = qHTS assay to identify small molecule agonists of the endoplasmic reticulum stress response signaling pathway - cell viability counter screen (AID 1159517); further: nearly all actives have a fitted effect of over 50% in size; further: potency means the concentration at half of the fitted maximal effect
In short: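 Cells, HeLa ESRE-bla; density, 1,500/well; dosing, 5 hr at 37 C, 5% CO2; readout, CellTiter-Glo luminescence after 30 min RT.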

[6] = qHTS assay to identify small molecule antagonists of the retinoid-related orphan receptor gamma (ROR-gamma) signaling pathway - cell viability counter screen (AID 1159520; active means well fitted curve in the direction sought with a large enough effect in the repeat runs; an effect the other way counts as inactive or inconclusive; further: nearly all actives have a fitted effect of over 50% in size; further: potency means the concentration at half of the fitted maximal effect)
In short: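 Cytotoxicity was read from cellular ATP (CellTiter-Glo luminescence) after 16 hr at 37 C with 1 uM doxycycline induction. The inducer was added 2 hr after compound transfer to Tet-on ROR gamma CHO cells.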

[7] = biological target: Nuclear receptor ROR-gamma (Homo sapiens) (UniProt P51449); assay: qHTS assay to identify small molecule antagonists of the retinoid-related orphan receptor gamma (ROR-gamma) signaling pathway (AID 1159521; active means well fitted curve in the direction sought with a large enough effect in the repeat runs; an effect the other way counts as inactive or inconclusive; further: nearly all actives have a fitted effect of over 50% in size; further: potency means the concentration at half of the fitted maximal effect)
In short: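 Inducible-expression reporter assay: doxycycline (1 uM final) switched on RORγ in CHO cells bearing a ROR response element-luciferase construct, with test compounds present from 2 h beforehand. Decreased luminescence after 16 h defined antagonist activity.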

[8] = qHTS assay to identify small molecule agonists of the AP-1 signaling pathway - cell viability counter screen (AID 1159525); further: nearly all actives have a fitted effect of over 55% in size
In short: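 Luminescent ATP readout (Cell Titer Glo, 30 min RT), normalised to DMSO and tetra n-octyl ammonium bromide controls. Cells were ME-180 AP-1-bla in 0.5% dialyzed FBS Opti-MEM, with a 5 h, 37 °C compound exposure.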

[9] = qHTS assay to identify small molecule agonists of the AP-1 signaling pathway (AID 1159526)
[10] = qHTS assay to identify small molecule agonists of the endoplasmic reticulum stress response signaling pathway (AID 1159516; active means well fitted activation curve with a large enough effect in the signal ratio in the repeat runs, not every such curve was filed as active; the % refers to the signal ratio)
In short: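 An ESRE-bla HeLa cell assay: compounds were pin-transferred from DMSO onto overnight-plated cells and left 5 hr at 37 C. Substrate was then loaded for 2 hr at room temperature before reading fluorescence at 460 nm and 530 nm.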

| Compound | Potency [1] | Potency [2] | outcome [3] | outcome [4] | Potency [5] | Potency [6] | Potency [7] | Potency [8] | Potency [9] | outcome [10] |
| --- | --- | --- | --- | --- | --- | --- | --- | --- | --- | --- |
| ClC1=C(Cl)C(Cl)(Cl)C(Cl)=C1Cl | inactive | inactive | inactive | inactive | 27.7 µM (active) and 49 µM (active) | 7.74 µM (active) and 6.11 µM (active) | inactive | inactive | inactive | – |
| O=C1N=C(O)CN1/N=C/c1ccc(-c2ccc([N+](=O)[O-])cc2)o1 | – | inactive | inactive | inactive | inactive | inactive | inactive | inactive | inactive | inactive |
| CC1=CC[C@H]2C[C@@H]1C2(C)C | inactive | inactive | inactive | inactive | – | inactive | inactive | inactive | inactive | inactive |
| CCCCCCOC(C)=O | inactive | inactive | inactive | inactive | inactive | inactive | – | inactive | inactive | inactive |
| O=C(Oc1ccccc1)c1ccc(O)cc1 | – | inactive | inactive | inactive | inactive | inactive | inactive | inactive | inactive | inactive |
| OC1CCCC1 | – | inactive | inactive | inactive | inactive | inactive | inactive | inactive | inactive | – |
| CCCCOCCOCCOC(=O)CCCCC(=O)OCCOCCOCCCC | – | inactive | inactive | inactive | inactive | inactive | inactive | inactive | inactive | inactive |
| O=C(c1ccc(O)cc1)c1ccc(O)cc1O | – | inactive | inactive | inactive | inactive | inactive | inactive | inactive | inactive | inactive |
| CC(C)n1c(/C=C/[C@@H](O)C[C@@H](O)CC(=O)O)c(-c2ccc(F)cc2)c2ccccc21 | inactive | inactive | inactive | inactive | inactive | – | 486 nM (active) and 168 nM (active) | inactive | inactive | inactive |
| C=C(C#N)C(=O)OCC | – | inactive | inactive | inactive | inactive | inactive | inactive | inactive | inactive | inactive |
| C=C1CC[C@H](O)CC1=C/C=C1\CCC[C@]2(C)[C@@H]([C@H](C)/C=C/[C@H](C)C(C)C)CC[C@@H]12 | – | inactive | inactive | inactive | inactive | – | – | inactive | – | inactive |
| CS(=O)(=O)Nc1ccc([N+](=O)[O-])cc1Oc1ccccc1 | inactive | inactive | inactive | inactive | inactive | inactive | – | inactive | inactive | inactive |
| CS(=O)(=O)c1ccc([C@@H](O)[C@@H](CO)NC(=O)C(Cl)Cl)cc1 | inactive | inactive | inactive | inactive | inactive | inactive | – | inactive | inactive | inactive |
| CN(C)c1cccc(O)c1 | – | inactive | inactive | inactive | inactive | inactive | – | inactive | inactive | inactive |
| O=c1c(-c2ccc(O)cc2)coc2cc(O)ccc12 | – | inactive | inactive | inactive | inactive | inactive | inactive | inactive | inactive | inactive |
